In PubChem BioAssay (EPA / NIEHS):
Several values for one entry are separate records, joined by “and”; a condition that tells them apart may be missing. Identical values can stand only once. A structure can be active in one record and inactive in another. Activity calls are given as the source filed them. How the source made its calls: active means hit-call score of the fitted dose curve at least 0.9, where 1 is the maximum; inactive means score below 0.9.

What was measured:
[1] = read-out: Interleukin-8 (IL8), CXCL8 (gene 3576); experiment: BSK_BF4T_IL8: BioMAP Diversity Plus: BF4T Assay for Interleukin-8 (IL8) Biomarker Activity (AID 2284263); conditions: primary human bronchial epithelial cells with fibroblasts
How it was run: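 Human bronchial epithelial cells with dermal fibroblasts co-culture; IL-8 measured by ELISA 24 hours after dosing, fitted vs DMSO. Cytotoxicity tracked in parallel cultures by SRB total-protein staining.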

[2] = read-out: Interleukin-1 alpha (IL1a), IL1A (gene 3552); experiment: BSK_BF4T_IL1a: BioMAP Diversity Plus: BF4T Assay for Interleukin-1 alpha (IL1a) Biomarker Activity (AID 2284264); conditions: primary human bronchial epithelial cells with fibroblasts
How it was run: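 Human bronchial epithelial cells co-cultured with dermal fibroblasts, dosed and read at 24 h. Secreted/surface IL-1α quantified by ELISA; gain-of-signal fitted relative to DMSO baseline. Parallel SRB total-protein staining tracked cytotoxicity.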

[3] = read-out: Decorin, DCN (gene 1634); experiment: BSK_MyoF_Decorin: BioMAP Diversity Plus: MyoF Assay for Decorin Biomarker Activity (AID 2284265); conditions: primary human lung fibroblasts
How it was run: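 Decorin protein was quantified by ELISA 24 h after chemical addition to primary human lung fibroblasts and analysed as increase over DMSO. Cytotoxicity was tracked in parallel cultures by SRB total-protein staining read at 560 nm.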

[4] = read-out: KRT18 (gene 3875); experiment: BSK_BF4T_Keratin818: BioMAP Diversity Plus: BF4T Assay for Keratin 818 Biomarker Activity (AID 2284266); conditions: primary human bronchial epithelial cells with fibroblasts
How it was run: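 Co-culture of human bronchial epithelial cells and dermal fibroblasts, chemical exposure 24 h. Keratin 8/18 measured by ELISA; positive-direction fit vs DMSO. SRB total protein run in parallel cultures for cytotoxicity.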

[5] = BSK_MyoF_SRB: Viability Assessment in the BioMAP Diversity Plus: MyoF Assay (AID 2284267); conditions: primary human lung fibroblasts;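 further: total protein by SRB absorbance in parallel cultures as cytotoxicity measure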
How it was run: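 Human lung fibroblasts, 24 h after chemical dosing; total protein measured by 0.1% sulforhodamine B staining after 10% TCA fixation, read at 560 nm, fitted relative to DMSO baseline.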

[6] = read-out: Matrix Metallopeptidase 1 (MMP1), MMP1 (gene 4312); experiment: BSK_MyoF_MMP1: BioMAP Diversity Plus: MyoF Assay for Matrix Metallopeptidase 1 (MMP1) Biomarker Activity (AID 2284268); conditions: primary human lung fibroblasts
How it was run: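 Human lung fibroblasts (MyoF system) exposed to chemical for 24 h in 96-well format; MMP1 biomarker quantified by ELISA, with activity fitted in the positive direction relative to DMSO baseline.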

[7] = read-out: TIMP metallopeptidase inhibitor 1 (TIMP1), TIMP1 (gene 7076); experiment: BSK_MyoF_TIMP1: BioMAP Diversity Plus: MyoF Assay for TIMP metallopeptidase inhibitor 1 (TIMP1) Biomarker Activity (AID 2284269); conditions: primary human lung fibroblasts
How it was run: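 Primary human lung fibroblasts, MyoF multiplex system; chemical exposure 24 h; TIMP-1 by ELISA; positive fitting direction vs DMSO control.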

[8] = read-out: Matrix Metallopeptidase 1 (MMP1), MMP1 (gene 4312); experiment: BSK_BF4T_MMP1: BioMAP Diversity Plus: BF4T Assay for Matrix Metallopeptidase 1 (MMP1) Biomarker Activity (AID 2284270); conditions: primary human bronchial epithelial cells with fibroblasts
How it was run: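 Co-culture of human bronchial epithelial cells and dermal fibroblasts; MMP-1 levels measured by ELISA 24 hours after chemical dosing, relative to DMSO. Cytotoxicity checked in parallel cultures by SRB total-protein staining.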

[9] = read-out: Matrix Metallopeptidase 3 (MMP3), MMP3 (gene 4314); experiment: BSK_BF4T_MMP3: BioMAP Diversity Plus: BF4T Assay for Matrix Metallopeptidase 3 (MMP3) Biomarker Activity (AID 2284271); conditions: primary human bronchial epithelial cells with fibroblasts
How it was run: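 Co-culture of human bronchial epithelial cells and dermal fibroblasts dosed 24 h; MMP-3 measured by ELISA, positive-direction fit versus DMSO. Cytotoxicity tracked by SRB total-protein staining (560 nm) in parallel cultures.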

[10] = read-out: Tissue plasminogen activator (tPA), PLAT (gene 5327); experiment: BSK_BF4T_tPA: BioMAP Diversity Plus: BF4T Assay for Tissue plasminogen activator (tPA) Biomarker Activity (AID 2284272); conditions: primary human bronchial epithelial cells with fibroblasts
How it was run: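 tPA level quantified by ELISA at 24 h post-treatment in bronchial epithelial/dermal fibroblast co-cultures, gain of signal scored against DMSO baseline. Parallel cultures stained with 0.1% SRB (560 nm) to flag overt cytotoxicity.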

[11] = read-out: Matrix Metallopeptidase 9 (MMP9), MMP9 (gene 4318); experiment: BSK_BF4T_MMP9: BioMAP Diversity Plus: BF4T Assay for Matrix Metallopeptidase 9 (MMP9) Biomarker Activity (AID 2284276); conditions: primary human bronchial epithelial cells with fibroblasts
How it was run: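 Co-culture of human bronchial epithelial cells and dermal fibroblasts dosed for 24 h; MMP-9 quantified by ELISA and fitted upward versus DMSO. Cytotoxicity monitored in parallel cultures by SRB total-protein staining at the biomarker time point.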

[12] = read-out: Interleukin-8 (IL8), CXCL8 (gene 3576); experiment: BSK_IMphg_IL8: BioMAP Diversity Plus: IMphg Assay for Interleukin-8 (IL8) Biomarker Activity (AID 2284277); conditions: primary human endothelial cells with macrophages
How it was run: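 Co-culture of human venular endothelial cells and macrophages exposed to chemicals for 24 h; IL-8 quantified by ELISA and compared against the DMSO baseline, with SRB total-protein staining in parallel cultures for cytotoxicity.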

[13] = read-out: Intercellular Adhesion Molecule 1 (ICAM1), ICAM1 (gene 3383); experiment: BSK_BE3C_ICAM1: BioMAP Diversity Plus: BE3C Assay for Intercellular Adhesion Molecule 1 (ICAM1) Biomarker Activity (AID 2284278); conditions: primary human bronchial epithelial cells
How it was run: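 Primary human bronchial epithelial cells in BE3C system, 24 h after chemical dosing; cell-surface ICAM-1 measured by ELISA relative to DMSO. Parallel SRB staining (0.1% SRB after 10% TCA fixation, read at 560 nm) assessed cytotoxicity.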

[14] = read-out: Interferon-inducible T-cell alpha chemoattractant (ITAC), CXCL11 (gene 6373); experiment: BSK_BE3C_ITAC: BioMAP Diversity Plus: BE3C Assay for Interferon-inducible T-cell alpha chemoattractant (ITAC) Biomarker Activity (AID 2284279); conditions: primary human bronchial epithelial cells
How it was run: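 Steps: dose human bronchial epithelial cells with chemical; incubate 24 h; measure I-TAC by ELISA; fit endpoint in positive direction against DMSO control. Cytotoxicity was checked in parallel cultures by SRB staining at harvest.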

[15] = read-out: Interleukin-8 (IL8), CXCL8 (gene 3576); experiment: BSK_BE3C_IL8: BioMAP Diversity Plus: BE3C Assay for Interleukin-8 (IL8) Biomarker Activity (AID 2284280); conditions: primary human bronchial epithelial cells
How it was run: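 Primary human bronchial epithelial cells (BE3C system) exposed 24 h; IL-8 measured by ELISA and fitted in positive direction versus DMSO. Overt cytotoxicity assessed by SRB total-protein staining in parallel cultures.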

[16] = read-out: Epidermal growth factor receptor (EGFR), EGFR (gene 1956); experiment: BSK_BE3C_EGFR: BioMAP Diversity Plus: BE3C Assay for Epidermal growth factor receptor (EGFR) Biomarker Activity (AID 2284281); conditions: primary human bronchial epithelial cells
How it was run: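 Human primary bronchial epithelial cells (BE3C system) dosed with chemicals; EGFR measured by ELISA at 24 h, fitted in the positive direction relative to DMSO. Cytotoxicity tracked in parallel cultures by SRB total-protein staining.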

[17] = read-out: KRT18 (gene 3875); experiment: BSK_BE3C_Keratin818: BioMAP Diversity Plus: BE3C Assay for Keratin 818 Biomarker Activity (AID 2284282); conditions: primary human bronchial epithelial cells
How it was run: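 Primary human bronchial epithelial cells treated 24 h; Keratin 8/18 quantified by ELISA, fit relative to DMSO. Cytotoxicity tracked in parallel cultures by sulforhodamine B total-protein staining.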

[18] = read-out: urokinase Plasminogen Activator (uPA), PLAU (gene 5328); experiment: BSK_BF4T_uPA: BioMAP Diversity Plus: BF4T Assay for urokinase Plasminogen Activator (uPA) Biomarker Activity (AID 2284275); conditions: primary human bronchial epithelial cells with fibroblasts
How it was run: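 Co-culture of human bronchial epithelial cells and dermal fibroblasts; uPA quantified by ELISA 24 hours after dosing, fitted relative to DMSO. Parallel SRB total-protein staining assessed overt cytotoxicity.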

[19] = read-out: Plasminogen Activator Inhibitor-1 (PAI1), SERPINE1 (gene 5054); experiment: BSK_BF4T_PAI1: BioMAP Diversity Plus: BF4T Assay for Plasminogen Activator Inhibitor-1 (PAI1) Biomarker Activity (AID 2284273); conditions: primary human bronchial epithelial cells with fibroblasts
How it was run: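 Co-culture of human bronchial epithelial cells and dermal fibroblasts exposed to compound for 24 h. PAI-1 measured by ELISA; activity fitted in positive direction versus DMSO. Parallel SRB staining assessed overt cytotoxicity.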

[20] = BSK_BF4T_SRB: Viability Assessment in the BioMAP Diversity Plus: BF4T Assay (AID 2284274); conditions: primary human bronchial epithelial cells with fibroblasts
How it was run: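 Co-culture of human bronchial epithelial cells and dermal fibroblasts (BioMAP BF4T) exposed 24 h. Total protein by sulforhodamine B staining (0.1% SRB after 10% TCA fixation, 560 nm) in parallel cultures; fitted vs DMSO.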

Measured: AC50

FC(F)(F)C(F)(F)C(F)(F)C(F)(F)CCI
active: [9] 8.85 µM
inactive: [1] | [2] | [3] | [4] | [5] | [6] | [7] | [8] | [9] | [10] | [11] | [12] | [13] | [14] | [15] | [16] | [17]

FC(F)(F)C(F)(F)C(F)(F)CI
not listed: [5] | [19] | [20]
inactive: all other assays above

C=C(C)C(=O)OCCC(F)(F)C(F)(F)C(F)(F)C(F)(F)C(F)(C(F)(F)F)C(F)(F)F
not listed: [5] | [7] | [8] | [18] | [20]
inactive: all other assays above

COC(=O)CCC(F)(F)C(F)(F)C(F)(F)C(F)(F)F
not listed: [5] | [7] | [19]
inactive: all other assays above

CS(C)(=O)=O
inactive: [3] | [6]

O[Si](c1ccccc1)(c1ccccc1)c1ccccc1
inactive: [3]
active: [6] 13.9 µM

Oc1ccc(Nc2ccccc2)cc1
inactive: [3] | [6] | [7]

CCCCCCCCCCCCCCCC[N+](C)(C)Cc1ccccc1
active: [3] 9.35 µM | [5] 5.13 µM | [6] 2.7 µM | [7] 8.14 µM

C=CC(F)(F)C(F)(F)C(F)(F)C(F)(F)C(F)(F)C(F)(F)C(F)(F)C(F)(F)F
not listed: [5] | [7] | [8] | [20]
inactive: all other assays above

O=S(=O)(OCCOC(F)(F)F)C(F)(F)F
not listed: [5] | [7] | [8] | [19] | [20]
inactive: all other assays above

CCCCC(CC)COP(=O)(O)OCC(CC)CCCC (stereo unspecified)
inactive: [13] | [15] | [17]
active: [13] 29 µM | [14] 28.9 µM | [16] 26.3 µM and 20 µM

C=CC/C=C/C/C=C/C/C=C/C
inactive: [3] | [5] | [6] | [7]

CCc1c(Br)c(Br)c(Br)c(Br)c1Br
active: [6] 13.2 µM
inactive: [3] | [5] | [7]

FC(F)(Br)C(F)(F)C(F)(F)C(F)(F)C(F)(F)C(F)(F)Br
not listed: [5] | [7] | [8] | [18] | [19] | [20]
inactive: all other assays above

C=C(C)C(=O)OCC(F)(F)C(F)(F)C(F)(F)C(F)(F)C(F)(F)C(F)(F)C(F)(F)F
not listed: [5] | [7]
inactive: all other assays above

CCCCOCCOCCOC(=O)CCCCC(=O)OCCOCCOCCCC
inactive: [3] | [6]

Nc1ccc([N+](=O)[O-])cc1O
inactive: [3] | [6]

CC(CCl)OP(=O)(OC(C)CCl)OC(C)CCl (stereo unspecified)
inactive: [3] | [5] | [6]

CCCCNc1ccccc1
inactive: [3] | [6]

N=C(N)C(F)(F)C(F)(F)C(F)(F)C(F)(F)C(F)(F)C(F)(F)C(F)(F)F
inactive: [1] | [2] | [3] | [4] | [6] | [9] | [10] | [11] | [12] | [13] | [14] | [15] | [16] | [17]
active: [9] 33.6 µM | [12] 30 µM | [15] 30 µM
